Where “and” joins values, the source holds several entries; their conditions need not be identical. Equal entries are not always repeated. Inconclusive results are not listed. Some compounds were tested as several samples or in several runs, with calls that do not always agree. Calls of active or inactive are those of the source. Unless noted, calls follow the shape of the dose curve; as a rule, active = well fitted curve in the direction sought with a large enough effect in the repeat runs; inconclusive = weak or mixed curves; inactive = no such curve, though single readings can be large; an effect the other way counts as inactive or inconclusive.
Legend:
[1] = qHTS assay to identify small molecule agonists of the androgen receptor (AR) signaling pathway in the presence of an antagonist - cell viability counter screen (AID 1259379);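 also: MDA-kb2 human breast cancer cells carrying an MMTV luciferase reporter; series mostly up to about 92 µM; nearly all actives have a fitted effect of over 25% in size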
Method in brief: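 MDA-kb2 viability measured by CellTiter-Fluor fluorescence in the same wells as the luciferase signal; nilutamide 3.0uM final; 15-point compound titration; 16 hr at 37C.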

[2] = qHTS assay to identify small molecule agonists of the estrogen receptor beta (ER-beta) signaling pathway - cell viability counter screen (AID 1259380); also: nearly all actives have a fitted effect of over 30% in size; also: potency is read from the fitted curve at half-maximal effect
Method in brief: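 Measured: luminescence from CellTiter-Glo after 30 min at room temperature, added to wells already read for the LiveBLAzer FRET reporter (2 hr substrate); ER-beta-UAS-bla HEK293T cells had 16 hr compound treatment at 37C, 5% CO2.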

[3] = molecular target: Androgen receptor (Homo sapiens) (UniProt P10275); experiment: qHTS assay to identify small molecule agonists of the androgen receptor (AR) signaling pathway in the presence of an antagonist (AID 1259381; calls by dose curve; also: nearly all actives have a fitted effect of over 15% in size)
Sequence of Androgen receptor (Homo sapiens) (P10275 whole entry, looked up): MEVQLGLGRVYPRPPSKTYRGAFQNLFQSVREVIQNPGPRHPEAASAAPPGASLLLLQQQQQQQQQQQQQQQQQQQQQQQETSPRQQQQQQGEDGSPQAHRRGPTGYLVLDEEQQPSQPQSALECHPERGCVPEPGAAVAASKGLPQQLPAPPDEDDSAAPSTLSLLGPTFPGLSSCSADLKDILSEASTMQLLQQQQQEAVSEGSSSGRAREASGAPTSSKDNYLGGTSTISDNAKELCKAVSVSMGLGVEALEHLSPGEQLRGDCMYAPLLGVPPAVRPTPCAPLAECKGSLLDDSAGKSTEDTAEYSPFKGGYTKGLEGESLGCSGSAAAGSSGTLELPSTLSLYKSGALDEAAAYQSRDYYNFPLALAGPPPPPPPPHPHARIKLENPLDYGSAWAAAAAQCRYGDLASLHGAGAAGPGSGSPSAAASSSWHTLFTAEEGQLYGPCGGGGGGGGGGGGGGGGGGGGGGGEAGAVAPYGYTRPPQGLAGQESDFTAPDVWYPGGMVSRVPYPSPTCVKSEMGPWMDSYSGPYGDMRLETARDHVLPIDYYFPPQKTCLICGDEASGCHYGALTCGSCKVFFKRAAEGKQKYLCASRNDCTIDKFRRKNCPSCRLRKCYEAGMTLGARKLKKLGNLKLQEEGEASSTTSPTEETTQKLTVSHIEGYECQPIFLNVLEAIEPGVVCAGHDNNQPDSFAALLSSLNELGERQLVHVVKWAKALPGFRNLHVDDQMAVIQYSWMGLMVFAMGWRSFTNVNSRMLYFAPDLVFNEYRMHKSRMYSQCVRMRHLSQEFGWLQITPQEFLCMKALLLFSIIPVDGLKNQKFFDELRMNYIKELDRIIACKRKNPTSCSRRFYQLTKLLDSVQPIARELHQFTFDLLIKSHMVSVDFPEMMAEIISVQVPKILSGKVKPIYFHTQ
Method in brief: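 Luminescent ONE-Glo read, 30min at room temperature, follows 16hr compound exposure (15 concentrations) of MDA-kb2 cells at 37C, 0% CO2, with nilutamide added at 3.0uM final.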

[4] = qHTS assay to identify small molecule antagonists of the estrogen receptor beta (ER-beta) signaling pathway - cell viability counter screen (AID 1259382); also: nearly all actives have a fitted effect of over 55% in size; also: potency is read from the fitted curve at half-maximal effect;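 as to activity change, negative = cytotoxicity: HEK293T cells carrying ER-beta-UAS-bla reporter stimulated with estradiol; series mostly up to about 92 µM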
Method in brief: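 Readout: luminescence, CellTiter-Glo, same wells as bla assay. System: ER-beta-UAS-bla GripTite HEK293T, 2% charcoal-stripped FBS. Exposure: compounds plus 1nM 17-beta-estradiol, 16 hr, 37C.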

[5] = qHTS assay to identify small molecule agonists or antagonists of the thyroid stimulating hormone receptor (TSHR) signaling pathway - wild type cell line counter screen (AID 1259384; calls by dose curve)
Method in brief: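 Counter screen in untransfected Hek293: compounds (15-point titration, triplicate) plus phosphodiesterase inhibitor Ro20-1724 added after 18 h plating; 30 min RT. Intracellular cAMP via competitive d2/cryptate immunoassay, 1 h incubation.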

[6] = molecular target: Thyrotropin receptor (Homo sapiens) (UniProt P16473); experiment: qHTS assay to identify small molecule antagonists of the thyroid stimulating hormone receptor (TSHR) signaling pathway (AID 1259385; calls by dose curve; also: nearly all actives have a fitted effect of over 20% in size)
Sequence of Thyrotropin receptor (Homo sapiens) (P16473 whole entry, looked up): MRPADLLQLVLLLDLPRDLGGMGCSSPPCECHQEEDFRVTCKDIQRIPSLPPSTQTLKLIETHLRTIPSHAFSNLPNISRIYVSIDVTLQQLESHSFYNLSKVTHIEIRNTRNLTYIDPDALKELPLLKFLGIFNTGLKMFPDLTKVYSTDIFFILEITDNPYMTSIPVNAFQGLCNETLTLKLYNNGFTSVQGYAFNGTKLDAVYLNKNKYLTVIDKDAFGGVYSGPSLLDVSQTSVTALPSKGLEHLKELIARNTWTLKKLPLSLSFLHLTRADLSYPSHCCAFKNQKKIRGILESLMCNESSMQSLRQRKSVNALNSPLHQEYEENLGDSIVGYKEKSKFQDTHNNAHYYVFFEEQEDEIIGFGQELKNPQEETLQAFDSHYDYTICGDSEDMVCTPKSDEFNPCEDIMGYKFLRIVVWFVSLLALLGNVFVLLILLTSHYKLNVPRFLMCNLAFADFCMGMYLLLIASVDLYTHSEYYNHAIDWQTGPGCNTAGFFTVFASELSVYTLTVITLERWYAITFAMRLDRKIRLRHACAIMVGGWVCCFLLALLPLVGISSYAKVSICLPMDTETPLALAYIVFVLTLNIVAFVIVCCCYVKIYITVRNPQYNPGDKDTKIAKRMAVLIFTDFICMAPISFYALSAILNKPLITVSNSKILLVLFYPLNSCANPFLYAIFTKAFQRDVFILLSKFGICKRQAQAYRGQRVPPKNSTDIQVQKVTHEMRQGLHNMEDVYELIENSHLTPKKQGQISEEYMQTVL
Method in brief: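 Antagonist mode: compound-treated TSHR-expressing HEK293 cells were stimulated with 1.5 ng/mL TSH (final) in presence of Ro20-1724 for 30 min at RT. HTRF cAMP detection after 1 h; each compound tested at 15 concentrations, triplicate.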

[7] = molecular target: Progesterone receptor (Homo sapiens) (UniProt P06401); experiment: qHTS assay to identify small molecule agonists of the progesterone receptor (PR) signaling pathway (AID 1346784; calls by dose curve; also: nearly all actives have a fitted effect of over 30% in size)
Sequence of Progesterone receptor (Homo sapiens) (P06401 whole entry, looked up): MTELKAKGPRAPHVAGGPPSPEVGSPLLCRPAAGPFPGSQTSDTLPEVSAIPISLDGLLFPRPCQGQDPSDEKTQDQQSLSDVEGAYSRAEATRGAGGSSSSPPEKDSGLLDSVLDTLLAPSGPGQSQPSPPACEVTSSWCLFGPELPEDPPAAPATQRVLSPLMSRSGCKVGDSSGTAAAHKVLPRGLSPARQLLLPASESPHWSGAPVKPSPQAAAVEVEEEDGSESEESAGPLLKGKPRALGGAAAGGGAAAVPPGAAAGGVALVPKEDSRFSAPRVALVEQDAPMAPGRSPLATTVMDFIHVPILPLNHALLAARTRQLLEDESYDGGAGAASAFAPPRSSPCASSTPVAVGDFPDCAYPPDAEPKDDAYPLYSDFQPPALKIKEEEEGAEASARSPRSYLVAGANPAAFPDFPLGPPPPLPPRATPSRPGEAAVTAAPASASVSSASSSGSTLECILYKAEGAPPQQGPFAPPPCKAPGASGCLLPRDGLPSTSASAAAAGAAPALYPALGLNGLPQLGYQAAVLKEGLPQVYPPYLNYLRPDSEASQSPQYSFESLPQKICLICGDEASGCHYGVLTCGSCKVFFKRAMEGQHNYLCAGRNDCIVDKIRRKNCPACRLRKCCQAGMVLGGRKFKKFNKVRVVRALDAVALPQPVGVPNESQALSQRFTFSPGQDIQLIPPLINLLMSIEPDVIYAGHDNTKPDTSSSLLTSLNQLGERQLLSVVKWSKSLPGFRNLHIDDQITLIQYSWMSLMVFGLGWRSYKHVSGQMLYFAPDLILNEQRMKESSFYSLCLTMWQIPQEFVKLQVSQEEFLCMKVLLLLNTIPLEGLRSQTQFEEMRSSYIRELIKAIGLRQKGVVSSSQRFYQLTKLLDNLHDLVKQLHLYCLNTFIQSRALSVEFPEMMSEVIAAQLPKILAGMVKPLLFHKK
Method in brief: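 Reporter assay, GripTite PR-UAS-bla HEK 293T cells: 16 hr exposure to DMSO-dissolved compounds at 37C, 5% CO2, in steroid-depleted (2% charcoal-stripped FBS) medium; beta-lactamase measured by FRET fluorescence.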

[8] = molecular target: Progesterone receptor (Homo sapiens) (UniProt P06401); experiment: qHTS assay to identify small molecule antagonists of the progesterone receptor (PR) signaling pathway (AID 1346795; active = well fitted inhibition curve with a large enough effect in the signal ratio in the repeat runs, not every such curve was filed as active; the % refers to the signal ratio)
Method in brief: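 Stimulus R5020 at 1 nM final; cells HEK293T PR-UAS-bla; medium with 2% charcoal-stripped FBS; compound exposure 16 hr at 37C, 5% CO2; detection by FRET beta-lactamase substrate, 2 hr, room temperature.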

[9] = qHTS assay to identify small molecule antagonists of the progesterone receptor (PR) signaling pathway - cell viability counter screen (AID 1346798); also: nearly all actives have a fitted effect of over 50% in size; also: potency is read from the fitted curve at half-maximal effect; as to activity change, negative = cytotoxicity: series mostly up to about 92 µM
Method in brief: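 In the same plates used for the beta-lactamase readout, cell viability of compound- and R5020-treated PR-UAS-bla HEK293T cells (16 hr, 37C) was assessed by CellTiter-Glo luminescence.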

[10] = qHTS assay to identify small molecule agonists of the progesterone receptor (PR) signaling pathway - cell viability counter screen (AID 1346799; calls by dose curve; also: nearly all actives have a fitted effect of over 45% in size; also: potency is read from the fitted curve at half-maximal effect)
Method in brief: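 Multiplexed viability read: CellTiter-Glo luminescence, 30 min RT, following LiveBLAzer FRET measurement on PR-UAS-bla HEK293T cells exposed to compounds 16 hr.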

[11] = qHTS assay to identify small molecule antagonists of the TGF-beta/Smad signaling pathway - cell viability counter screen (AID 1346824); also: nearly all actives have a fitted effect of over 50% in size
Method in brief: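 Cytotoxicity counter-screen run in the same wells as the beta-lactamase Smad reporter read: CellTiter-Glo luminescence after 30 min at room temperature. HEK 293T SBE-bla cells had 5 hr compound exposure at 37 C with TGF-beta1 (0.25 ng/mL stock).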

[12] = qHTS assay to identify small molecule agonists of the TGF-beta/Smad signaling pathway - cell viability counter screen (AID 1346829); also: top concentration of the series differs between compounds; nearly all actives have a fitted effect of over 45% in size
Method in brief: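 Tox21 qHTS format: SBE-bla HEK 293T cells treated with DMSO-dissolved compounds for 5 hr; CellTiter-Glo luminescence after 30 min at room temperature.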

[13] = qHTS assay to identify small molecule agonists of the TGF-beta/Smad signaling pathway (AID 1346859; active = well fitted activation curve with a large enough effect in the signal ratio in the repeat runs, not every such curve was filed as active; the % refers to the signal ratio; also: series mostly up to about 77 µM)
Method in brief: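 Screening used HEK 293T SBE-bla cells at 4,000/well. Test agents: 5 hr, 37 C. Detection: FRET substrate, 2 hr RT, then excitation 405 nm with emissions at 460 and 530 nm.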

[14] = molecular target: Thyrotropin-releasing hormone receptor (Homo sapiens) (UniProt P34981); experiment: qHTS assay to identify small molecule antagonists of the thyrotropin-releasing hormone receptor (TRHR) signaling pathway (AID 1346877; active = well fitted inhibition curve with a large enough effect in the repeat runs, not every such curve was filed as active; also: series mostly up to about 51 µM)
Sequence of Thyrotropin-releasing hormone receptor (Homo sapiens) (P34981 whole entry, looked up): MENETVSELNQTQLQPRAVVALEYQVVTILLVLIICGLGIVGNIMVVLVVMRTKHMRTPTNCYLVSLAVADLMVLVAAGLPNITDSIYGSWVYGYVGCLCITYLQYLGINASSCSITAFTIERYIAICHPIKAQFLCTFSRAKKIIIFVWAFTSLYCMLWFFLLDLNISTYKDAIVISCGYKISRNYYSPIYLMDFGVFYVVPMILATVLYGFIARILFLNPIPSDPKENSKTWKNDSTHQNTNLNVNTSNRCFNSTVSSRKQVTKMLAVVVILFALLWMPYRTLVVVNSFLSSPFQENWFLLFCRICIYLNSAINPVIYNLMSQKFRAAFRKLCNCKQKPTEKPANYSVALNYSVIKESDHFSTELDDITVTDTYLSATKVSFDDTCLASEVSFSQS
Method in brief: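 Overnight-plated (18 h, 37 °C) HEK293 cells expressing TRHR were dye-loaded 2 h, treated with compound, then stimulated with TRH at 1 nM final. Fluorescence intensity was captured every second for 3 min.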

[15] = molecular target: Thyrotropin-releasing hormone receptor (Homo sapiens) (UniProt P34981); experiment: qHTS assay to identify small molecule agonists of the thyrotropin-releasing hormone receptor (TRHR) signaling pathway (AID 1346891; calls by dose curve; also: series mostly up to about 58 µM)
Method in brief: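 Readout was intracellular calcium fluorescence in TRHR-Hek293 cells. Cells were incubated 18 h, dye-loaded 2 h at 37 °C, and treated with compound in agonist mode.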

[16] = Human pregnane X receptor (PXR) small molecule agonists, qHTS cell viability counter screen (AID 1346977); also: nearly all actives have a fitted effect of over 50% in size
Method in brief: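 In each well, the PXR reporter HepG2 line was checked for viability: CellTiter-Fluor reagent added 23hr post-dosing, fluorescence read after 1hr incubation at 37C.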

[17] = molecular target: Estrogen receptor (Homo sapiens) (UniProt P03372); experiment: qHTS assay to identify small molecule agonists of the estrogen receptor alpha (ER-alpha) signaling pathway in the presence of an antagonist (AID 1259383; calls by dose curve; also: top concentration of the series differs between compounds; nearly all actives have a fitted effect of over 15% in size)
Sequence of Estrogen receptor (Homo sapiens) (P03372 whole entry, looked up): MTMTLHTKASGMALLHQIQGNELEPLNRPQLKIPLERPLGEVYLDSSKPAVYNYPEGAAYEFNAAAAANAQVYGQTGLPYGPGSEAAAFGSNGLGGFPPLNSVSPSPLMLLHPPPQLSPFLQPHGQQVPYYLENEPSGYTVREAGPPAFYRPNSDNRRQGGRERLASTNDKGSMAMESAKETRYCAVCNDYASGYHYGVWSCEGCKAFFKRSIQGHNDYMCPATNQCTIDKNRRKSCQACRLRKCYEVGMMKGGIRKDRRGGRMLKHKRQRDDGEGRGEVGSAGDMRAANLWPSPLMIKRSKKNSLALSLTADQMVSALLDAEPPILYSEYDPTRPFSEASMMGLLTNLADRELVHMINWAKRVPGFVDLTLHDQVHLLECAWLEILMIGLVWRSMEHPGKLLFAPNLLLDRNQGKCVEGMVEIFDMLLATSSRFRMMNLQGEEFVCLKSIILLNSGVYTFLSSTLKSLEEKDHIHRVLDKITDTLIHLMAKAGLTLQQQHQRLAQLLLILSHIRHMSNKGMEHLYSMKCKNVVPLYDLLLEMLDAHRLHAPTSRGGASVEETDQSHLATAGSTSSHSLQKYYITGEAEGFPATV
Method in brief: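 Quantitative HTS confirmation: compounds titrated at 15 concentrations onto estrogen-deprived VM7Luc4E2 cells carrying a four-ERE luciferase construct, with ICI-182,780 present at 10.0nM final. Signal is luminescence after 22hr exposure.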

[18] = qHTS assay to identify small molecule agonists of the estrogen receptor alpha (ER-alpha) signaling pathway in the presence of an antagonist - cell viability counter screen (AID 1259386);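 also: series mostly up to about 92 µM; cells exposed to compounds for 22 h at 37 °C before the viability read; nearly all actives have a fitted effect of over 30% in size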
Method in brief: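 The test measures whether compounds kill ER-alpha reporter cells (VM7Luc4E2) under antagonist co-treatment (ICI-182,780, 10.0nM). Fluorescence from CellTiter-Fluor is read after a 22hr exposure.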
% is scaled to controls: 0 for no effect and ±100 for the full control effect.

CCC1(C2=NCCN2)Cc2ccccc2O1 (centres undefined)
inactive: Potency [1] | Potency [2] | Potency [3] | Potency [4] | outcome [5] | Potency [6] | Potency [7] | Potency [8] | Potency [9] | Potency [10] | Potency [11] | Potency [12] | outcome [13] | Potency [14] | outcome [15] | Potency [16]

NC(=O)CF
inactive: Potency [1] | Potency [2] | Potency [4] | Potency [17] | outcome [5] | Potency [6] | Potency [18] | Potency [7] | Potency [8] | Potency [9] | Potency [10] | Potency [11] | outcome [13] | Potency [14] | outcome [15] | Potency [16]

O=C(Cc1ccccc1)c1ccccc1
inactive: Potency [1] | Potency [2] | Potency [4] | outcome [5] | Potency [6] | Potency [18] | Potency [7] | Potency [8] | Potency [9] | Potency [10] | Potency [12] | outcome [13] | Potency [14] | outcome [15] | Potency [16]

CCCCCCCCCCCCCCCl
inactive: Potency [1] | Potency [2] | Potency [4] | Potency [17] | outcome [5] | Potency [6] | Potency [18] | Potency [7] | Potency [8] | Potency [9] | Potency [10] | Potency [11] | Potency [12] | outcome [13] | Potency [14] | outcome [15] | Potency [16]

CN1CC[C@]23c4c5ccc(O)c4O[C@H]2[C@@H](O)C=C[C@H]3[C@H]1C5
inactive: Potency [1] | Potency [2] | Potency [3] | Potency [4] | outcome [5] | Potency [6] | Potency [18] | Potency [7] | Potency [8] | Potency [9] | Potency [10] | Potency [11] | Potency [12] | outcome [13] | Potency [14] | outcome [15] | Potency [16]

CC(C)c1ccc(OP(=O)(Oc2ccc(C(C)C)cc2)Oc2ccc(C(C)C)cc2)cc1
inactive and 30.6 µM (active): Potency [10]
active: Potency [2] 21.8 µM and 27.3 µM and 21.7 µM | Potency [4] 27.5 µM and 30.6 µM | Potency [9] 30.6 µM
inactive: Potency [1] | Potency [17] | outcome [5] | Potency [6] | Potency [18] | Potency [7] | Potency [11] | Potency [12] | outcome [13] | Potency [14] | outcome [15] | Potency [16]

CCOc1cccc(C2(N3CCN(c4ccccc4)CC3)CCC(C)CC2)c1 (centres undefined)
inactive: Potency [1] | Potency [2] | Potency [4] | Potency [17] | outcome [5] | Potency [6] | Potency [18] | Potency [7] | Potency [8] | Potency [10] | Potency [11] | Potency [12] | outcome [13] | Potency [14] | outcome [15] | Potency [16]

CCCC[N+]1(C)[C@@H]2CC(OC(=O)[C@H](CO)c3ccccc3)C[C@H]1[C@@H]1O[C@@H]12 (some centres undefined)
inactive: Potency [1] | Potency [2] | Potency [4] | Potency [17] | outcome [5] | Potency [6] | Potency [18] | Potency [7] | Potency [8] | Potency [9] | Potency [10] | Potency [11] | Potency [12] | outcome [13] | Potency [14] | outcome [15] | Potency [16]

O=C(O)C(O)C(O)C(=O)O (centres undefined)
inactive: Potency [1] | Potency [2] | Potency [4] | Potency [17] | Potency [7] | Potency [8] | Potency [9] | Potency [10] | Potency [11] | Potency [12] | outcome [13] | Potency [14] | outcome [15] | Potency [16]

CCCBr
inactive: Potency [1] | Potency [2] | Potency [4] | Potency [17] | outcome [5] | Potency [18] | Potency [7] | Potency [8] | Potency [10] | Potency [11] | Potency [12] | outcome [13] | Potency [14] | outcome [15] | Potency [16]

N#CC(C#N)=Cc1ccc(O)c(O)c1
inactive: Potency [1] | Potency [2] | Potency [3] | Potency [4] | Potency [17] | outcome [5] | Potency [6] | Potency [7] | Potency [8] | Potency [10] | Potency [11] | outcome [13] | Potency [14] | outcome [15] | Potency [16]

CCOP(=O)(SC(C)CC)N1CCSC1=O (centres undefined)
inactive: Potency [1] | Potency [2] | Potency [4] | outcome [5] | Potency [6] | Potency [18] | Potency [7] | Potency [8] | Potency [9] | Potency [10] | Potency [11] | outcome [13] | Potency [14] | outcome [15] | Potency [16]

CCOC(=O)c1cncn1C(C)c1ccccc1 (centres undefined)
inactive: Potency [1] | Potency [2] | Potency [4] | Potency [17] | outcome [5] | Potency [6] | Potency [7] | Potency [8] | Potency [9] | Potency [10] | Potency [12] | outcome [13] | Potency [16]

CC(CC(C(N)=O)(c1ccccc1)c1ccccc1)N(C)C (centres undefined)
inactive: Potency [1] | Potency [2] | Potency [3] | Potency [4] | outcome [5] | Potency [6] | Potency [18] | Potency [7] | Potency [8] | Potency [9] | Potency [10] | Potency [11] | Potency [12] | outcome [13] | Potency [14] | outcome [15] | Potency [16]

Nc1c(Br)cc(Br)c2c1C(=O)c1ccccc1C2=O
inactive: activity change, negative = cytotoxicity [1] -5.97% [at 19 µM] | activity change, negative = cytotoxicity [2] -3.72% [at 19 µM] | activation [3] 0.208% [at 19 µM] | activity change, negative = cytotoxicity [4] 0.853% [at 19 µM] | cAMP activity change [5] 2.44% [at 18.9 µM] | activity change, negative = inhibition [6] -1.61% [at 19 µM] | activation [7] 0.744% [at 19 µM] | activity change, negative = inhibition [8] 9.35% [at 18.9 µM] | activity change, negative = cytotoxicity [9] -0.481% [at 18.9 µM] | viability change, negative = cytotoxic [11] 4.07% [at 15.8 µM] | activity change, negative = cytotoxicity [12] 9.34% [at 15.8 µM] | activation [13] -5.21% [at 15.8 µM] | activity, negative = inhibition [14] -4.46% [at 10.5 µM] | activation [15] -0.213% [at 11.8 µM]

CC[N+]1(C)CCCC(OC(=O)C(O)(c2ccccc2)c2ccccc2)C1 (centres undefined)
inactive: Potency [1] | Potency [2] | Potency [4] | outcome [5] | Potency [6] | Potency [18] | Potency [7] | Potency [8] | Potency [9] | Potency [10] | Potency [11] | Potency [12] | outcome [13] | Potency [14] | outcome [15] | Potency [16]

— PubChem BioAssay (Tox21)
